Experiments:
Assay in all cases: DAPPL (digital affinity profiling via proximity ligation, sequencing); 10 mM Tris-HCl pH 7.5, 50 mM NaCl, 1 mM DTT, 4% glycerol, room temperature, 30 min; GST-TFs on glutathione beads, 16-mer random dsDNA library, 0.1% formaldehyde crosslink after washing; high values mean tight binding
Conditions in all cases: protein: recombinant; tags: N-terminal GST; dsDNA, one strand shown
ELK1 = molecular target: T1, ELK1 (Homo sapiens, UniProt P19419 1-428)
T1 sequence: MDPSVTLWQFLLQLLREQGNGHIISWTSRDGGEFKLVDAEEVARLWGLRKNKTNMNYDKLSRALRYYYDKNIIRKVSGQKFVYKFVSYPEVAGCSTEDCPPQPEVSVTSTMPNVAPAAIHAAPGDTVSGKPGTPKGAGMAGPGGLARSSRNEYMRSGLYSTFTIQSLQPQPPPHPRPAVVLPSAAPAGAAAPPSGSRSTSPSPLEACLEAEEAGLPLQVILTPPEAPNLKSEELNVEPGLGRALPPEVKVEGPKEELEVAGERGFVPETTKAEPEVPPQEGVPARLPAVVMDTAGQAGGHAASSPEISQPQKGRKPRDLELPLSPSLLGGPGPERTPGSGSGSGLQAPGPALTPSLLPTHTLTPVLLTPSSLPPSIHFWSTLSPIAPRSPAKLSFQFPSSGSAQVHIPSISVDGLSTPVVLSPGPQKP
Summary of the method: (§1)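 After expression in yeast as GST fusions, human transcription factors were bound to glutathione beads, DNA-barcoded and mixed with a tag-only sample. The pools were incubated with 200 nmole of a 16-mer random double-stranded DNA library in Tris/NaCl/DTT/glycerol buffer (30 min, room temperature), washed and crosslinked with 0.1% formaldehyde. Proximity ligation with BsaI/T4 ligase ran for 1 h at 37 °C, before PCR amplification and sequencing on an Illumina NextSeq500. Binding signal is a hexamer's read frequency for a factor divided by its frequency for the tag-only sample.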

ERG = molecular target: T2, ERG (Homo sapiens, UniProt P11308 1-479)
T2 sequence: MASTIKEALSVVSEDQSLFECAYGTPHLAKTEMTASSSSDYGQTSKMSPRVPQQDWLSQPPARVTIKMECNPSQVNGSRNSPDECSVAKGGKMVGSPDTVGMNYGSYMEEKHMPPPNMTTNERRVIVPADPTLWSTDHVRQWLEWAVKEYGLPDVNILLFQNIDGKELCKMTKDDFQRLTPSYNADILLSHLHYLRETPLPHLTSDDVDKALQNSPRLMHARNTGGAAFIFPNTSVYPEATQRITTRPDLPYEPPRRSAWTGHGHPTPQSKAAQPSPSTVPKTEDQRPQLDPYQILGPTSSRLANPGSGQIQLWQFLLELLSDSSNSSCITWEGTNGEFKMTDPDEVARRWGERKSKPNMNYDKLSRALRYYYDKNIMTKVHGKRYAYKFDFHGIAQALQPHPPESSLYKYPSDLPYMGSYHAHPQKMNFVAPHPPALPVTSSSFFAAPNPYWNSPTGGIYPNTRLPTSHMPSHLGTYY
Summary of the method: as §1

ELF1 = ELF1 (Homo sapiens, UniProt P32519 1-619)
ELF1, sequence (P32519 whole entry): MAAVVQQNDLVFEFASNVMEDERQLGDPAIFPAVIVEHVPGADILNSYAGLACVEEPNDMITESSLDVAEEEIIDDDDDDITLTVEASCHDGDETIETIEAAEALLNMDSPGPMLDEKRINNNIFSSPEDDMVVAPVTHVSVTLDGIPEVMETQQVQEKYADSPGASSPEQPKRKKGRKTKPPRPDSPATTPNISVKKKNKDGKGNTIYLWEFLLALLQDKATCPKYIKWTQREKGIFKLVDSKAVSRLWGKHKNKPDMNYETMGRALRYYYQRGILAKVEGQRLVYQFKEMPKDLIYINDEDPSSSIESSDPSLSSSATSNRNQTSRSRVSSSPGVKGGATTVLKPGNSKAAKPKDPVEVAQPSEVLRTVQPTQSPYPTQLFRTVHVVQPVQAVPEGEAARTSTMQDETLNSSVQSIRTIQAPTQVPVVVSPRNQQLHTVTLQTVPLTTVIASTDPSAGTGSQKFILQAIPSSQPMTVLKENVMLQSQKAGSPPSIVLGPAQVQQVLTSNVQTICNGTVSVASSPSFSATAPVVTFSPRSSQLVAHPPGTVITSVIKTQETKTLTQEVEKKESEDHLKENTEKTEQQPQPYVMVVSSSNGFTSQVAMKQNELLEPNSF
Summary of the method: as §1

EHF = molecular target: T3, EHF (Homo sapiens, UniProt Q9NZC4 1-300)
T3 sequence: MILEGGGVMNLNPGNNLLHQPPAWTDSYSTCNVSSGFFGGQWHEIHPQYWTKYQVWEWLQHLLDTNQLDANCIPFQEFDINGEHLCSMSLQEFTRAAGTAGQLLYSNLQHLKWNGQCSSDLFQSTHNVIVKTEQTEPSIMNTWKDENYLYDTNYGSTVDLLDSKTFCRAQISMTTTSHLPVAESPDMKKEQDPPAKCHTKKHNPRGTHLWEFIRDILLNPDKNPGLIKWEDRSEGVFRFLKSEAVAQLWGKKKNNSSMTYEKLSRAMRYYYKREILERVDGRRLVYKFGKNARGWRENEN
Summary of the method: as §1

SPIB = SPIB (Homo sapiens, UniProt Q01892 1-262)
SPIB, sequence (Q01892 whole entry): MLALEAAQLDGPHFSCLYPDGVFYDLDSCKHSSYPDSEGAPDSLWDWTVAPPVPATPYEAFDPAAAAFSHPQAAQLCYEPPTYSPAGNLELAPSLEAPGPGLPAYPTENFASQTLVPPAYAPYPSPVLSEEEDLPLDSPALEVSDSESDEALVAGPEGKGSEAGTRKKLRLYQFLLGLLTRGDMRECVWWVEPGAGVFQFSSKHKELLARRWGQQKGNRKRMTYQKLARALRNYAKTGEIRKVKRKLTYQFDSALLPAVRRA
Summary of the method: as §1

ETV5 = ETV5 (Homo sapiens, UniProt P41161 1-510)
ETV5, sequence (P41161 whole entry): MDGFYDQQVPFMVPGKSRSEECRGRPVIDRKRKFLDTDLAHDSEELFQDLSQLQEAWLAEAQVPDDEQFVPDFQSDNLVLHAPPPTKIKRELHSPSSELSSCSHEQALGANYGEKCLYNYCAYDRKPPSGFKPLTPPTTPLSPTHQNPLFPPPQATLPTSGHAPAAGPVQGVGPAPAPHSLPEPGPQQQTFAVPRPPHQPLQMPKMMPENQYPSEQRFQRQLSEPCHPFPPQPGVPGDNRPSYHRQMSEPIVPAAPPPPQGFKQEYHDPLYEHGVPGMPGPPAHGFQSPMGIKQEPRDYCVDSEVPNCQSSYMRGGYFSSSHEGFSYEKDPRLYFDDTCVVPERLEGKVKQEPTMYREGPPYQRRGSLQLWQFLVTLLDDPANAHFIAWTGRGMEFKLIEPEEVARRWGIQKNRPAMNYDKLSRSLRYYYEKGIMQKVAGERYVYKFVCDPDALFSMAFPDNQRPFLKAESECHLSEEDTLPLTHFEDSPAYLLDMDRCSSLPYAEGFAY
Summary of the method: as §1

SPIC = molecular target: T4, SPIC (Homo sapiens, UniProt Q8N5J4 1-248)
T4 sequence: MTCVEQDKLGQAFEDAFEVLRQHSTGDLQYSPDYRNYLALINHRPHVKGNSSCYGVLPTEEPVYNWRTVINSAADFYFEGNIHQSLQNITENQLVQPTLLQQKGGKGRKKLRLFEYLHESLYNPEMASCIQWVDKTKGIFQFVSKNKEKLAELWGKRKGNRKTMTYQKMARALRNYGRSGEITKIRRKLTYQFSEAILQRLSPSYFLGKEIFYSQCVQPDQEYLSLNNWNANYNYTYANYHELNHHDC
Summary of the method: as §1

ELK4 = molecular target: T5, ELK4 (Homo sapiens, UniProt P28324-2 1-405)
T5 sequence: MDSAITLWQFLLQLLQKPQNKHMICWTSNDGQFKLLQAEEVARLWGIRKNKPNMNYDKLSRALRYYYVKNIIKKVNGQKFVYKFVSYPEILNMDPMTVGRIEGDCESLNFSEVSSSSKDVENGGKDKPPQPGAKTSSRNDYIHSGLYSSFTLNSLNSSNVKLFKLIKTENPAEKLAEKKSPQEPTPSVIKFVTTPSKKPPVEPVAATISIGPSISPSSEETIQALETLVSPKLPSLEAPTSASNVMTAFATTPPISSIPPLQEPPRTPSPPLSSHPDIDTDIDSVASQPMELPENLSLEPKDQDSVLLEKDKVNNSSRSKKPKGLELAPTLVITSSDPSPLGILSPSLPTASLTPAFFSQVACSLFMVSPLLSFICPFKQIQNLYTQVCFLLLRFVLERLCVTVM
Summary of the method: as §1

ELF3 = molecular target: T6, ELF3 (Homo sapiens, UniProt P78545 1-371)
T6 sequence: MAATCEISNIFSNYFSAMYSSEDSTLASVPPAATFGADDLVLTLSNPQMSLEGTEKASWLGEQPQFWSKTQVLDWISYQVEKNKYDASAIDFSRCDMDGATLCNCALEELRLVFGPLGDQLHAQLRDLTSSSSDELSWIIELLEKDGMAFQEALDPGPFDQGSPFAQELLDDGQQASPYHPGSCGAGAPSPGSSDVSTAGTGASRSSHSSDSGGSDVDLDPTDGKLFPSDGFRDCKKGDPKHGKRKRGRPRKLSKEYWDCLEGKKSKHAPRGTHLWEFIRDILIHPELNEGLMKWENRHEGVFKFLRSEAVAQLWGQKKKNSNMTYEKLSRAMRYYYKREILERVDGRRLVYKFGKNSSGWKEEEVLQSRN
Summary of the method: as §1

ETV1 = ETV1 (Homo sapiens, UniProt P50549 1-477)
ETV1, sequence (P50549 whole entry): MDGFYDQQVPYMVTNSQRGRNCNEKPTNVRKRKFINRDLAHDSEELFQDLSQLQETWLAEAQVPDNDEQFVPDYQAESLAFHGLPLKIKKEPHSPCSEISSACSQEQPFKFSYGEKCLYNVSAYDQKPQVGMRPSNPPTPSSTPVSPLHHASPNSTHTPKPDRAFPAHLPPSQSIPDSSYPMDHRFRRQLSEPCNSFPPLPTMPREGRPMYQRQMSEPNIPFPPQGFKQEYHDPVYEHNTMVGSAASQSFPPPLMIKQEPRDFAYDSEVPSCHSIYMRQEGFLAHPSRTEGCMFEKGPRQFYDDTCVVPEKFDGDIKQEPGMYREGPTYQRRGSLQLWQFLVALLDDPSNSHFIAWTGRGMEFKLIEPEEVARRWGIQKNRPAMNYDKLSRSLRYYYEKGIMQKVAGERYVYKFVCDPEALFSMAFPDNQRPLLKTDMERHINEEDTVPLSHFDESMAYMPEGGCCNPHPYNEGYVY
Summary of the method: as §1

ERF = molecular target: T7, ERF (Homo sapiens, UniProt P50548 1-548)
T7 sequence: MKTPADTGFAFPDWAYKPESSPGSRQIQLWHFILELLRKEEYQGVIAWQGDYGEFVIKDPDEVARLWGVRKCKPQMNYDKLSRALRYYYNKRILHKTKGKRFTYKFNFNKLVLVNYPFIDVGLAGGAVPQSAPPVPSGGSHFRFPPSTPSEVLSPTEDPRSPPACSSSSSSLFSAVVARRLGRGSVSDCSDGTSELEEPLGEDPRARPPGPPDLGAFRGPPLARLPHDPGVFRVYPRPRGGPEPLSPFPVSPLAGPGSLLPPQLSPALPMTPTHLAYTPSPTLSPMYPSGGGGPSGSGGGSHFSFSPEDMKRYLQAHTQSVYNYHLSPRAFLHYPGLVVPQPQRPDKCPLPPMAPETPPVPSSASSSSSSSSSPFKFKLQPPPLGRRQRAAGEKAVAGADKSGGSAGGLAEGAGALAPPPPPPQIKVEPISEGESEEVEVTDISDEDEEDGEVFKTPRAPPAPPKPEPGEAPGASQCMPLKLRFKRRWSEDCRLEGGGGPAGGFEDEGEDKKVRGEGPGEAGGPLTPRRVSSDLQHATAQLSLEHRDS
Summary of the method: as §1

ETV3L = molecular target: T8, ETV3L (Homo sapiens, UniProt Q6ZN32 1-361)
T8 sequence: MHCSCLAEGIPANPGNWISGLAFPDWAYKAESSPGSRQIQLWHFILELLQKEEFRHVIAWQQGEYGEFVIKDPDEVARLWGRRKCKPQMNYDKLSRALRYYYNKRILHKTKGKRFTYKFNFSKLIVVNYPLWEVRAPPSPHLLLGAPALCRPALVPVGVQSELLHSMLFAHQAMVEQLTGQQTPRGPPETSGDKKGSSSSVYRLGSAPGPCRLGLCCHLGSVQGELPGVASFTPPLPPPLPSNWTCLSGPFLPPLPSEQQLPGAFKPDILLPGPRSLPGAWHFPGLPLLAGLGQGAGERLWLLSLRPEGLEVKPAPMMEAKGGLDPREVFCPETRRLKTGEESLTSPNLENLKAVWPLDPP
Summary of the method: as §1

ETS2 = molecular target: T9, ETS2 (Homo sapiens, UniProt P15036 1-469)
T9 sequence: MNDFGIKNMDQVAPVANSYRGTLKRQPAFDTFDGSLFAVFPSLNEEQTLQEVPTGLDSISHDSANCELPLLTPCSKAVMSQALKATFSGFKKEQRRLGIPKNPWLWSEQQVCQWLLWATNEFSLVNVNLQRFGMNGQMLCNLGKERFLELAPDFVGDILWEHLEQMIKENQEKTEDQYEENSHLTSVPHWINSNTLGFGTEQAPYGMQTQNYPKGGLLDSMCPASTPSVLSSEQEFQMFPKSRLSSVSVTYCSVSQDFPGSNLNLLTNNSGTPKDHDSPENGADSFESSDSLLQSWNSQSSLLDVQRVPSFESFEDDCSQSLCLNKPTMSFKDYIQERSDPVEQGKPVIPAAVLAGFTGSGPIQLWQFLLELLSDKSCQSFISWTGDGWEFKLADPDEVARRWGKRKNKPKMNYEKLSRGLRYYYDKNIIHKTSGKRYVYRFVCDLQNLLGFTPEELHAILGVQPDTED
Summary of the method: as §1

SPDEF = molecular target: T10, SPDEF (Homo sapiens, UniProt O95238 1-335)
T10 sequence: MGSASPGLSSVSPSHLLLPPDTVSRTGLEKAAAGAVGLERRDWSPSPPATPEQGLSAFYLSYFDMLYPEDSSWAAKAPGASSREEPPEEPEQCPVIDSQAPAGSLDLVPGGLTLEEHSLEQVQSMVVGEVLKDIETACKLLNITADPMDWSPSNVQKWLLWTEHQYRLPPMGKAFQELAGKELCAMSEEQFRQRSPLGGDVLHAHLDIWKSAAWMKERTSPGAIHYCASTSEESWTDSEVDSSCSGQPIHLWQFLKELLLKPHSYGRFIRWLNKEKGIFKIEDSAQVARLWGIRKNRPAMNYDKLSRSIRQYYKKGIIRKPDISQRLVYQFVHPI
Summary of the method: as §1

ETV7 = molecular target: T11, ETV7 (Homo sapiens, UniProt Q9Y603 1-341)
T11 sequence: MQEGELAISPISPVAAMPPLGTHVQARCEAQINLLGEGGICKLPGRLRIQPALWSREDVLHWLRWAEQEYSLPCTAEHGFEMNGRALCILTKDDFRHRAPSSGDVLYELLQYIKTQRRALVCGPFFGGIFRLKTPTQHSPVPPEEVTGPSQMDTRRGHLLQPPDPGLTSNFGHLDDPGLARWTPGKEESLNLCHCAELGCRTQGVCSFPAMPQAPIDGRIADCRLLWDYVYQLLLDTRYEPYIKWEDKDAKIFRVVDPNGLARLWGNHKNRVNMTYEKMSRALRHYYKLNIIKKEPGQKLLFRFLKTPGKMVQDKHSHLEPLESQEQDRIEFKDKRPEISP
Summary of the method: as §1

ETV3 = molecular target: T12, ETV3 (Homo sapiens, UniProt P41162-2 1-143)
T12 sequence: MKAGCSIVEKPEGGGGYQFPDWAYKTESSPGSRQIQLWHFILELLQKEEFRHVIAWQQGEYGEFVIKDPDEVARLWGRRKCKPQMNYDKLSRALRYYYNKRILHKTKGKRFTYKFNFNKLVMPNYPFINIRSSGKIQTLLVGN
Summary of the method: as §1

ETV6 = ETV6 (Homo sapiens, UniProt P41212 1-452)
ETV6, sequence (P41212 whole entry): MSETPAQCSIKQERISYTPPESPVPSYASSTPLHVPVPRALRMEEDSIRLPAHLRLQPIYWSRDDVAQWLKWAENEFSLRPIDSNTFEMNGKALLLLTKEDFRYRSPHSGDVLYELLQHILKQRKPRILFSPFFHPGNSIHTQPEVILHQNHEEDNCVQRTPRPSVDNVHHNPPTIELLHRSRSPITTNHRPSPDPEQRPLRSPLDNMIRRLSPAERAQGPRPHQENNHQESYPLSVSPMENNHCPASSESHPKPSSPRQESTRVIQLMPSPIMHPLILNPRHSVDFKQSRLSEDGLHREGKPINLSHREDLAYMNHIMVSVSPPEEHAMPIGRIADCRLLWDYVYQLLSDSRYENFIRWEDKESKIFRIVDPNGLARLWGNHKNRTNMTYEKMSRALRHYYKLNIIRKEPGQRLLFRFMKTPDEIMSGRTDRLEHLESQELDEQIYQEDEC
Summary of the method: as §1

Row | Sequence | binding signal (ELK1) | binding signal (ERG) | binding signal (ELF1) | binding signal (EHF) | binding signal (SPIB) | binding signal (ETV5) | binding signal (SPIC) | binding signal (ELK4) | binding signal (ELF3) | binding signal (ETV1) | binding signal (ERF) | binding signal (ETV3L) | binding signal (ETS2) | binding signal (SPDEF) | binding signal (ETV7) | binding signal (ETV3) | binding signal (ETV6)
1 | GGCTAT | 1.06 fold enrichment (6-mer frequency, TF over GST control) | 1.07 fold enrichment (6-mer frequency, TF over GST control) | 1.02 fold enrichment (6-mer frequency, TF over GST control) | 1.12 fold enrichment (6-mer frequency, TF over GST control) | 1.02 fold enrichment (6-mer frequency, TF over GST control) | 1 fold enrichment (6-mer frequency, TF over GST control) | 1.03 fold enrichment (6-mer frequency, TF over GST control) | 1.15 fold enrichment (6-mer frequency, TF over GST control) | 1.01 fold enrichment (6-mer frequency, TF over GST control) | 1.07 fold enrichment (6-mer frequency, TF over GST control) | 1.06 fold enrichment (6-mer frequency, TF over GST control) | 1.07 fold enrichment (6-mer frequency, TF over GST control) | 1.02 fold enrichment (6-mer frequency, TF over GST control) | 1.05 fold enrichment (6-mer frequency, TF over GST control) | 1.12 fold enrichment (6-mer frequency, TF over GST control) | 1.06 fold enrichment (6-mer frequency, TF over GST control) | 1.03 fold enrichment (6-mer frequency, TF over GST control)
2 | TGAAGC | 1.05 fold enrichment (6-mer frequency, TF over GST control) |  |  | 1.04 fold enrichment (6-mer frequency, TF over GST control) |  | 1.01 fold enrichment (6-mer frequency, TF over GST control) |  | 1.04 fold enrichment (6-mer frequency, TF over GST control) |  |  | 1.07 fold enrichment (6-mer frequency, TF over GST control) |  |  |  |  | 1 fold enrichment (6-mer frequency, TF over GST control) | 1.01 fold enrichment (6-mer frequency, TF over GST control)

— publication PMC7862700, “An all-to-all approach to the identification of sequence-specific readers for epigenetic DNA modifications on cytosine”
